In all, about 68,000 sequences were measured (“fluorescence intensity (a.u.)”: median about 9,100, highest 2% from about 16,000 on). Only a selection was taken, and the highest values are over-represented in it overall.
target: OsWRKY34 (Oryza sativa, UniProt Q0JBA9 1-250); experiment: protein-binding microarray (RPBM); PBS, 2% BSA, 51.3 ng/ul salmon testes DNA, 50 uM zinc acetate, 200 nM TF, 25 C, 1 h; high values mean tight binding; conditions: protein: recombinant; tags: N-terminal polyhistidine and DsRed monomer fusion (pET32a); label: CyDye5-dUTP incorporated in the synthesized complementary strand; 3' TTTTT single-stranded linker to array surface; dsDNA, one strand shown
Sequence (Q0JBA9 entry or part of it): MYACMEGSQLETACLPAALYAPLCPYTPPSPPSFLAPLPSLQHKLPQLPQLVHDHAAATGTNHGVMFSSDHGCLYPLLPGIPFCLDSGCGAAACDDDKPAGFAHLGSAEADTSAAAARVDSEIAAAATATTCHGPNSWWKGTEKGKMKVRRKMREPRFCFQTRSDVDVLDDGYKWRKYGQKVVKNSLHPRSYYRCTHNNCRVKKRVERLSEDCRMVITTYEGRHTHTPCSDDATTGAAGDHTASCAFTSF
Method in brief: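 Binding signal here means per-feature fluorescence intensity in arbitrary units. The values were read on an Axon 4000B scanner after a custom Agilent array, double-stranded by primer extension with Cy5-dUTP, was incubated with 200 nM protein at 25 °C for 1 h in PBS with 2% BSA, salmon testes DNA and 50 µM zinc acetate, then washed. The proteins were transcription factors with an N-terminal polyhistidine tag and DsRed, expressed in E. coli BL21-CodonPlus and purified on Ni–NTA.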

Row | Sequence | binding signal
1 | CATATGTATGAGGGTATCTTTGTTTTGGCTTTGGTCCCTTCGGAGTCACCTAGTGCAG | 10200 fluorescence intensity (a.u.)
2 | ACTGCTTTGTTCTATTTGATTATTTTTTTACTCATCAGATCGGAGTCACCTAGTGCAG | 15900 fluorescence intensity (a.u.)
3 | GTGTGTTGTTGTTCTTGTTTTGGTTCTTTTCTAGTAGTATCGGAGTCACCTAGTGCAG | 8750 fluorescence intensity (a.u.)
4 | ACTTTTTAACCAACGTTTGACCATTCGTCTTATTCAAATTCGGAGTCACCTAGTGCAG | 10600 fluorescence intensity (a.u.)
5 | TCCATTTCCCGCCGCCTCCCCTCTCGCGATCCATATCCATCGGAGTCACCTAGTGCAG | 8050 fluorescence intensity (a.u.)
6 | GGTTGGTGGTGGAGGTGGTCAAGGCGGTGGTTTTGGAGCCCGGAGTCACCTAGTGCAG | 16400 fluorescence intensity (a.u.)
7 | TCCTTCCCTAAATGTTTGACGCCGTTGACTTTTTTAAACACGGAGTCACCTAGTGCAG | 16600 fluorescence intensity (a.u.)
8 | TTGGTGGGCCGTTATTTTGTTTGGGCTGGATTTGCACGTTCGGAGTCACCTAGTGCAG | 11700 fluorescence intensity (a.u.)
9 | ATGTTTGACTTTTTTTTAAAAAATTTATATTTTTTTAAATCGGAGTCACCTAGTGCAG | 8390 fluorescence intensity (a.u.)
10 | CGTTTGACCGTTCGTCTTATTTGAAAATTTTTTATGCTTACGGAGTCACCTAGTGCAG | 10100 fluorescence intensity (a.u.)
11 | TTTCGACTAACGTTTGACCATTCGTTTTATTCAAAATTTTCGGAGTCACCTAGTGCAG | 8880 fluorescence intensity (a.u.)
12 | CTTGTGGATTTCGTTCGAGTTCTTGTGGTTTTGGATCGGGCGGAGTCACCTAGTGCAG | 9590 fluorescence intensity (a.u.)
13 | AGTATTGTTTTCTCGCTGTCTCTATCCAAATCTTTGAAAACGGAGTCACCTAGTGCAG | 17200 fluorescence intensity (a.u.)
14 | GAGGTGGTGGAGCGAGGTGGAAGAGGGCGCGGGTGGCGGGCGGAGTCACCTAGTGCAG | 9480 fluorescence intensity (a.u.)
15 | CTCTGAATGGCCTTGTCACCCTTTTTATTCATTCATGCTCCGGAGTCACCTAGTGCAG | 9200 fluorescence intensity (a.u.)
16 | GAGAGGATGGAGGTGGATGAGGGAGAGGGGCGGGAGACCGCGGAGTCACCTAGTGCAG | 9460 fluorescence intensity (a.u.)
17 | CTTCGTTCGTTGGATTCGCTCTCGCGCGCCGCCGCCGCCGCGGAGTCACCTAGTGCAG | 11200 fluorescence intensity (a.u.)
18 | CGCCCCTTGATTCGCCTCGTTTTTTCTTTTCCCTTTTTTTCGGAGTCACCTAGTGCAG | 9920 fluorescence intensity (a.u.)
19 | GGTTTGGTTGGGGTTTAGGTCTCGGGGCGGCGCGGAGGCGCGGAGTCACCTAGTGCAG | 17700 fluorescence intensity (a.u.)
20 | TCCTTAGCTTCCTTCTGTCGACTTGTCTATTCTTTTTTTCCGGAGTCACCTAGTGCAG | 17700 fluorescence intensity (a.u.)
21 | TGACAATGGTGTTGCATCTCCAAAGCTGCAGAAACAAACACGGAGTCACCTAGTGCAG | 48300 fluorescence intensity (a.u.)
22 | GCCGCGGCGGAGCTCCCGTTTCCGTTGCCGTCTCCGGCGCCGGAGTCACCTAGTGCAG | 11000 fluorescence intensity (a.u.)

Row | Sequence | binding signal
23 | TTTATTATTAGTCTAAGTTTAATACTTCTTATTAGTGTCACGGAGTCACCTAGTGCAG | 8180 fluorescence intensity (a.u.)
24 | ACTTTCCTACACACAAACTTTCAACTTTTTCATCACATCGCGGAGTCACCTAGTGCAG | 8900 fluorescence intensity (a.u.)
25 | AGGAGGGCGGGGTCGTCGTCGTCCGGGGTGGTGGTGGCCGCGGAGTCACCTAGTGCAG | 17000 fluorescence intensity (a.u.)
26 | ACCTACCACCACCTTACCCTCTCGCTGACATCCCGGCCCCCGGAGTCACCTAGTGCAG | 12000 fluorescence intensity (a.u.)
27 | ACTGTATATCGATGGCCCACTCGGCCCGACCCGTCCCGGCCGGAGTCACCTAGTGCAG | 10600 fluorescence intensity (a.u.)
28 | GTTTCATTGAGATGGTGTCGACGTGGCGGCGTTGACTTAGCGGAGTCACCTAGTGCAG | 10700 fluorescence intensity (a.u.)
29 | TCTGTCCCTCAATCCCGCGACGCCGCCGCCGTTCTGCTCCCGGAGTCACCTAGTGCAG | 10000 fluorescence intensity (a.u.)
30 | ATGCTCGATCACATGCTTAATTCTTAGCTTTGTCCTAGTTCGGAGTCACCTAGTGCAG | 8230 fluorescence intensity (a.u.)
31 | TTCGGGGTGTTCGTCAAAAATGTGGGGAGGAGGCATGGATCGGAGTCACCTAGTGCAG | 13100 fluorescence intensity (a.u.)
32 | CCTTTGACTTTTTGATAAACGTTTGACCTTTCGTCTTATTCGGAGTCACCTAGTGCAG | 22800 fluorescence intensity (a.u.)
33 | AACCCGTTCACACACATTGTCAGGGACCAGCTCATTACTTCGGAGTCACCTAGTGCAG | 10400 fluorescence intensity (a.u.)
34 | CAGCCACCTCTCCATCTTCTGTCCGTTCACCTCTCCGTAACGGAGTCACCTAGTGCAG | 12600 fluorescence intensity (a.u.)
35 | GACCTCGCCGTCGCCGTCGCCGCCGCCGCCGCCGCCATGGCGGAGTCACCTAGTGCAG | 9900 fluorescence intensity (a.u.)
36 | AACCTCCAACCTTTTAATTTCTCACGCGACCATGCACGACCGGAGTCACCTAGTGCAG | 8820 fluorescence intensity (a.u.)
37 | CTTTTATATAGCTTTGTCTAGTCTTGTGAATTCTCAATTGCGGAGTCACCTAGTGCAG | 8530 fluorescence intensity (a.u.)
38 | TTTTTCTTTTTATTGTCTTGTTCTCGTGCGTGTTGAAAAACGGAGTCACCTAGTGCAG | 20300 fluorescence intensity (a.u.)
39 | TTTAGTATATAAAAGATTATAGGGGAGGTTCATTACTTTCCGGAGTCACCTAGTGCAG | 8410 fluorescence intensity (a.u.)
40 | CATATTTTAATTTTAATGTATGACACCGTTGACTTTTCGACGGAGTCACCTAGTGCAG | 16000 fluorescence intensity (a.u.)
41 | ACGGCATCAAATCTCTGTTTGTACATGTGCCCCTGTTCTTCGGAGTCACCTAGTGCAG | 9440 fluorescence intensity (a.u.)
42 | GCAAAAGCCAAACTGAATTCCCGACGCGTGCGCGCGCGCACGGAGTCACCTAGTGCAG | 8180 fluorescence intensity (a.u.)
43 | TTCACTATTGGGTGTTTTTGTCTCGATTCACCTTCATCGTCGGAGTCACCTAGTGCAG | 8840 fluorescence intensity (a.u.)
44 | CCTGTTACCTGTTTGGCTGACTTGGTCAAACACAACTCACCGGAGTCACCTAGTGCAG | 9460 fluorescence intensity (a.u.)

Row | Sequence | binding signal
45 | GTTTGACTATTTTATGCCTTGTAGCTTGAGCTACAGTTCACGGAGTCACCTAGTGCAG | 10100 fluorescence intensity (a.u.)
46 | CGGTAGGCGTACGTGGAGACCGGTGGAATTCGTCAAAACCCGGAGTCACCTAGTGCAG | 55000 fluorescence intensity (a.u.)
47 | ATTTTGATTTTTGCAATCACCACCCCGCGCGGCGCAAACACGGAGTCACCTAGTGCAG | 8880 fluorescence intensity (a.u.)
48 | TTTTTCCGTGTGTGTCGTTTCGTTCTTGTTTGTTCGGGTCCGGAGTCACCTAGTGCAG | 12400 fluorescence intensity (a.u.)
49 | CAGAGCTCTTCCTGCTGTACCTACCAAGCTCTTACTTTGACGGAGTCACCTAGTGCAG | 8060 fluorescence intensity (a.u.)
50 | TTAACCACAGTGCCGTTCTCTAGCCACCATCTCAGCAGCACGGAGTCACCTAGTGCAG | 8220 fluorescence intensity (a.u.)
51 | AATGTTTGATACCGTTGACTTTTTAGTACGTGTTTGATCACGGAGTCACCTAGTGCAG | 32600 fluorescence intensity (a.u.)
52 | TCTGCGAGGAAGAACCCATTCAGATTACGCTGCATTTTTTCGGAGTCACCTAGTGCAG | 8660 fluorescence intensity (a.u.)
53 | GGTCTATGTCTCTCTGATTATTTCTTTTACTAATTGTTTGCGGAGTCACCTAGTGCAG | 9060 fluorescence intensity (a.u.)
54 | CCGCCGCCGCCGCCGCCGACCTTGTCACTCCGGCCGCTGCCGGAGTCACCTAGTGCAG | 9390 fluorescence intensity (a.u.)
55 | AATGATGTTGTTGACTTTTAAAATAACGTATGGCCGTTCACGGAGTCACCTAGTGCAG | 8770 fluorescence intensity (a.u.)
56 | GGCGGCGGCGGCGGGGCGGCGTGGCGCCGAGGGAGGGGAACGGAGTCACCTAGTGCAG | 12500 fluorescence intensity (a.u.)
57 | ATGTGGTTTGGTGAGCGCCGCTGTGCCCACCTAACCCACACGGAGTCACCTAGTGCAG | 27300 fluorescence intensity (a.u.)
58 | CCGCTCTCCTACTGCTCGGCCAACCAGTCATGCACACATACGGAGTCACCTAGTGCAG | 8790 fluorescence intensity (a.u.)
59 | TCTTCTTCCATGGTCTTTTCTAGATAAGGCTCTCTAATGTCGGAGTCACCTAGTGCAG | 8620 fluorescence intensity (a.u.)
60 | TAACGCCGTTTACCTTTTAACAAACGTTTTACCTTTCGTTCGGAGTCACCTAGTGCAG | 10400 fluorescence intensity (a.u.)
61 | ACAACCGCACATACGCCACGGCCCACTCCTCCTTCTCGCCCGGAGTCACCTAGTGCAG | 9350 fluorescence intensity (a.u.)
62 | GAGGAGCTCGCCAATTGTTCCGCGTCATATCGCCAGCTCTCGGAGTCACCTAGTGCAG | 9060 fluorescence intensity (a.u.)
63 | ATATAAGGGATTTTGAGTTTTTGATTGCAACGTTTGACCACGGAGTCACCTAGTGCAG | 8550 fluorescence intensity (a.u.)
64 | CTATACTCACCCACTTGCCAATTTGCCATTGCCAACACCTCGGAGTCACCTAGTGCAG | 9100 fluorescence intensity (a.u.)
65 | GCTTCGCTTTGCGCTCTCTCTATCTCTCTCTCTTCCAAAACGGAGTCACCTAGTGCAG | 8490 fluorescence intensity (a.u.)
